Each structure is given as a SMILES string. Activity calls are given as the source filed them. Unless noted, how the calls were made is not given here.

Test [1] in a line: A549 cell viability effects, profiling panel, calcein-AM fluorescence, 48 h, basal (AID 1162). Further: test concentration not given here. The settings on record: higher = more signal.
A short description of test [2]: adipocyte viability effects, profiling panel, cell-based, 3T3-L1 adipocytes, calcein-AM fluorescence, 48 h, basal (AID 1163). Further: test concentration not given here. The following applies: 3T3-L1 adipocytes viability, higher = more signal.
Test [3] can be described thus: HepG2 cell viability effects, profiling panel, calcein-AM fluorescence, 48 h, basal (AID 1164). Further: test concentration not given here. The following applies: higher = more signal.
Test [4] in a line: MM1S cell viability effects, profiling panel, calcein-AM fluorescence, 48 h, basal (AID 1165).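 Further: viability of MM1S multiple myeloma cells under basal unstimulated conditions; test concentration not given here.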 The settings on record: higher = more signal.
Test [5] can be described thus: basal RPMI8226 viability, no added stimulus, profiling panel, cell-based, calcein-AM fluorescence, 48 h, PK04 Diversity Set (AID 1166).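 Further: cells grown under basal conditions without added stimulus; test concentration not given here.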 The following applies: RPMI8226 myeloma viability, higher = more signal.
A short description of test [6]: basal HepG2 mitochondrial membrane potential changes, profiling panel, cell-based, JC-1 fluorescence, 24 h, 100 nL compound (AID 1167). Further: test concentration not given here. The settings on record: higher = more signal.
A short description of test [7]: basal 3T3-L1 adipocyte mitochondrial potential changes, profiling panel, cell-based, JC-1 fluorescence, 3T3-L1 adipocytes, 24 h, 100 nL compound (AID 1168). Further: test concentration not given here. The settings on record: JC-1 mitochondrial fluorescence, higher = more signal, called active from +8 up or from −8 down.
A short description of test [8]: basal RPMI8226 mitochondrial membrane potential changes, profiling panel, cell-based, JC-1 fluorescence, 24 h, 100 nL compound (AID 1169). Further: test concentration not given here. The following applies: RPMI8226 myeloma, JC-1 mitochondrial potential fluorescence, higher = more signal.
Test [9] is described as follows: basal MM1S mitochondrial membrane potential changes, profiling panel, cell-based, JC-1 fluorescence, 24 h, 100 nL compound (AID 1170). Further: test concentration not given here. The following applies: higher = more signal.
Test [10] can be described thus: A549 lung cancer cell viability effects, profiling panel, resazurin fluorescence, 24 h, PK04 Diversity Set (AID 1171). Further: test concentration not given here. The following applies: higher = more signal, called active from +8 up or from −8 down.
Test [11] is described as follows: HepG2 liver cancer cell viability effects, profiling panel, resazurin fluorescence, 24 h, PK04 Diversity Set (AID 1172). Further: test concentration not given here. The following applies: higher = more signal.
Test [12] in a line: basal S. cerevisiae growth modulation, no modifier, primary screen, OD600, strain BY4716, 24 h, basal condition (AID 1173). The following applies: OD600, 24 h, higher = more signal, called active from +8 up or from −8 down.
Test [13] in a line: MM1S myeloma cell viability, profiling panel, resazurin fluorescence, basal, 24 h, PK04 Diversity Set (AID 1174). Further: test concentration not given here. The following applies: higher = more signal, called active from +8 up or from −8 down.
In test [14] the target is Dihydroorotate dehydrogenase (quinone), mitochondrial (Plasmodium falciparum (isolate 3D7)) (UniProt Q08210). The test can be described thus: PfDHODH enzyme inhibitors, primary screen, biochemical, C-terminal His tag, absorbance 600 nm (AID 1175).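 Further: recombinant parasite enzyme with a five histidine tag at its C terminus; test concentration not given here.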 The settings on record: DCIP absorbance 600 nm, higher = more signal, called active from +8 up or from −8 down.
Chain of Dihydroorotate dehydrogenase (quinone), mitochondrial (Plasmodium falciparum (isolate 3D7)) (Q08210 whole entry, looked up): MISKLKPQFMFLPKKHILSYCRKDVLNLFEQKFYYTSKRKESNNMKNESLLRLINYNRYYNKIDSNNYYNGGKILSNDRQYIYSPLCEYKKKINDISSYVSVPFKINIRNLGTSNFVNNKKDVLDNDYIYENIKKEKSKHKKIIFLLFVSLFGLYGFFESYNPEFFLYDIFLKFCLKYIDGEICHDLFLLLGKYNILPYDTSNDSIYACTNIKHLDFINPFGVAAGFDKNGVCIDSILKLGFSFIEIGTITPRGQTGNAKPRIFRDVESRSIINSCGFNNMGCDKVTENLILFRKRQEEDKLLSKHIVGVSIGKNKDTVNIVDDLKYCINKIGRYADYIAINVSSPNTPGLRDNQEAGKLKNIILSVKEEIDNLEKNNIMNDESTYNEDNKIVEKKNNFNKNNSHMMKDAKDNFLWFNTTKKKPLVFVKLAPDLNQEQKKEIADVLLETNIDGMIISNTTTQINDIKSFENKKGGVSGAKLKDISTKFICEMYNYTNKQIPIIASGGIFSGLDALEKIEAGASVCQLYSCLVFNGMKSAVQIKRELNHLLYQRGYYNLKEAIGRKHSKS
Test [15] is described as follows: P. aeruginosa biofilm formation inhibitors, primary screen, strain PAO1, LB-PBS medium, absorbance 600 nm (AID 1176). Further: test concentration not given here. The settings on record: P. aeruginosa PAO1 growth/biofilm, A600, 12 h; higher = more signal.
Test [16] can be described thus: S. cerevisiae RM11-1a growth modifiers, primary screen, strain RM11-1a, OD600, basal, 24 h (AID 1177).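 Further: cultures grown under basal conditions with no added stressor; test concentration not given here.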 The following applies: OD600, 24 h, higher = more signal, called active from +8 up or from −8 down.
Test [17] in a line: E. coli acrAB mutant growth effects, primary screen, E. coli filamentation inducers, strain DRC39, OD650, 24 h (AID 1178).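 Further: growth measured as culture turbidity by optical density at 650 nm; test concentration not given here.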 The settings on record: higher = more signal, called active from +8 up or from −8 down.
The nature of test [18]: E. coli acrAB mutant growth effects, primary screen, E. coli filamentation inducers, strain DRC39, OD650, 48 h (AID 1179).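 Further: screen aims at cell division blockers that make cells filament.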 The following applies: E. coli DRC39 delta-acrAB growth, higher = more signal, called active from +8 up or from −8 down.
The nature of test [19]: RPMI8226 myeloma cell viability, profiling panel, resazurin fluorescence, basal, 24 h, PK04 Diversity Set (AID 1180).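 Further: RPMI8826 multiple myeloma cell line at 5000 cells per well; test concentration not given here.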 The following applies: higher = more signal.
In test [20] the target is E3 ubiquitin-protein ligase XIAP (Homo sapiens) (UniProt P98170). The experiment in a line: XIAP binders, primary screen, biophysical, small-molecule microarray, fluorescence 635 nm (AID 1181).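 Further: score merges 667 nm emission and signal to noise over triplicate slides.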 The settings on record: small-molecule microarray binding, higher = more signal.
Chain of E3 ubiquitin-protein ligase XIAP (Homo sapiens) (P98170 whole entry, looked up): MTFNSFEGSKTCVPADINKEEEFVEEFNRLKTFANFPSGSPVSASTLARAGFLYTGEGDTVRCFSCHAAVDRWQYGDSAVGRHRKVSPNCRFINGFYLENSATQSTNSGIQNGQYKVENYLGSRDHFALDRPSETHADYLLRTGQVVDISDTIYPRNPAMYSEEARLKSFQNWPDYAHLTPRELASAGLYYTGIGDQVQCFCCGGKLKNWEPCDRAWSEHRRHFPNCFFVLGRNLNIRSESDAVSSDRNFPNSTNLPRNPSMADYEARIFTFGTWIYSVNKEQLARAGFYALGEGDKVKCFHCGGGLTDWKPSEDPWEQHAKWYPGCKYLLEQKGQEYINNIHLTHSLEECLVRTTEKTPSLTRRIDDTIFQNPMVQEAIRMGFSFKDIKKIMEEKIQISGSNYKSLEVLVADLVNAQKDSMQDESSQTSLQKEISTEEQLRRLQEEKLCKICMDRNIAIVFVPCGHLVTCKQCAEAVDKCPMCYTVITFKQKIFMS

As to `O=C1O[C@@H](c2ccccc2)[C@@H](c2ccccc2)N2[C@@H](c3ccccc3OCCO)[C@]3(C(=O)Nc4ccccc43)[C@@H](C(=O)Nc3nc4ccccc4s3)[C@H]12`, the z-score in [1] is -2.12; in test [2], 1.18; in test [3], -1.98; in test [4], -3.17; in test [5] it was -4.44; in test [6], -2.85. The z-score is 3.87 (inactive) in [7]; -1.3 in [8]; -1.54 in test [9]; -1.52 (inactive) in [10]; -0.699 in test [11]; 0.583 (inactive) in test [12]. In addition, the z-score is -2.95 (inactive) in test [13]; 1.36 (inactive) in test [15]; 1.11 (inactive) in test [16]; -0.986 (inactive) in test [17]; -1.25 (inactive) in [18]; -5.15 in [19]. Moreover, the composite z-score is 0.905 (inactive) in test [14] and 0.0975 in test [20].

Regarding `COC(=O)[C@H](Cc1ccccc1)N1CC2=C[C@@H](C3CC3)n3c(=O)n(C)c(=O)n3[C@H]2[C@@H]1[C@@H](O)Cc1ccccc1`, the z-score is 1.97 in test [1]; -0.375 in test [2]; 0.888 in [3]; 0.378 in [4]; -0.473 in test [5]; 1.49 in test [6]. Further, the z-score was -1.06 (inactive) in test [7]; 0.223 in test [8]; -0.804 in [9]; 0.138 (inactive) in [10]; -0.0568 in test [11]; -1.18 (inactive) in [12]. Besides, the z-score in test [13] is -1.07 (inactive); in test [15], 0.0937 (inactive); in test [16] it was -0.143 (inactive); in [17], -0.172 (inactive); in [18] it was -0.228 (inactive); in test [19], 0.358. Besides, the composite z-score is -0.174 (inactive) in test [14] and -0.142 in [20].

With `CCOC(=O)C[C@H]1[C@H](OC(=O)c2ccc(C(=O)c3ccccc3)cc2)[C@@H](NC(=O)CC(C)C)c2cc(OCCCO)ccc2N1C(=O)c1ccc2ccccc2n1`, the z-score is 0.713 in [1]; -0.177 in test [2]; 0.592 in test [3]; 0.143 in test [4]; 0.263 in test [5]; 2.53 in test [6]. Further, the z-score is 1.59 (inactive) in test [7]; 0.944 in [8]; -0.67 in test [9]; 0.59 (inactive) in [10]; 0.85 in [11]; 1.1 (inactive) in test [12]. The z-score in [13] was -0.469 (inactive); in [15], 0.453 (inactive); in [16], 0.8 (inactive); in [17], -0.0708 (inactive); in [18], 0.648 (inactive); in test [19], -0.0956. Besides, the composite z-score in test [14] was -0.888 (inactive); in [20], -0.102.

Take `CC(=O)NCCCC[C@@H]1NC(=O)[C@H]2C[C@@H](C(=O)NCCCCCCNC(=O)CS)[C@@H](c3ccc(O)cc3)N2C1=O`: the z-score was -0.224 in test [1]; 0.726 in test [2]; -1.28 in test [3]; -0.197 in test [4]; 0.0535 in [5]; -1.33 in [6]. In addition, the z-score in test [7] was 0.184 (inactive); in test [8] it was -0.0883; in [9], -0.213; in [10], -0.689 (inactive); in test [11], -0.294; in test [12] it was 0.429 (inactive). Further, the z-score in [13] was -0.523 (inactive); in [15], 1.08 (inactive); in [16] it was 0.518 (inactive); in test [17] it was -0.622 (inactive); in test [18], -1.35 (inactive); in [19], -0.803. Moreover, the figures for the composite z-score in test [14] and in test [20] were 0.761 (inactive) and 0.125, respectively.

With `CO[C@H]1O[C@H](CO)[C@@H](OC(=O)Nc2cccc(F)c2)[C@H](OC(=O)Nc2ccccc2)[C@@H]1OC(=O)Nc1ccccc1`, the z-score was -1.61 in [1]; 0.18 in test [2]; -2.08 in test [3]; -3.43 in test [4]; -4.24 in test [5]; -0.702 in test [6]. For the same compound, the z-score in test [7] is -1.66 (inactive); in test [8], -1.22; in [9] it was -1.07; in test [10], -3.16 (inactive); in test [11], -1.62; in [12] it was 0.706 (inactive). In addition, the z-score in [13] is -2.56 (inactive); in [15], 0.758 (inactive); in [16], 0.666 (inactive); in [17], -0.002 (inactive); in test [18], -0.0057 (inactive); in test [19], -2.4. Moreover, the composite z-score in test [14] is 0.127 (inactive); in test [20] it was 0.0623.

For `CC(C)(C)OC(=O)CC[C@]1(C(=O)N2CCOCC2)N=C(c2ccc(OCCCO)cc2)O[C@H]1c1ccccc1N=[N+]=[N-]`, the z-score in test [1] is 0.901; in [2], 0.232; in [3] it was 0.556; in test [4], -0.474; in [5], -0.337; in [6], 1.27. Besides, the z-score was 3.46 (inactive) in test [7]; -0.252 in test [8]; 0.103 in test [9]; 1.03 (inactive) in test [10]; 0.548 in test [11]; -0.515 (inactive) in [12]. In addition, the z-score is -0.095 (inactive) in test [13]; -0.0684 (inactive) in [15]; 0.207 (inactive) in test [16]; 0.453 (inactive) in [17]; 0.314 (inactive) in test [18]; 0.187 in test [19]. Also, the composite z-score was -0.793 (inactive) in test [14] and 0.115 in test [20].

`O=C1N(Cc2ccccc2)c2ccccc2[C@@H]2OC(c3ccc(OCCCO)cc3)=N[C@]12CCS(=O)(=O)c1ccccc1`: the z-score in test [1] was -0.221; in test [2] it was 0.0205; in [3], 0.455; in [4] it was -0.527; in test [5], 0.144; in [6], -1.33. In addition, the z-score in test [7] was 1.86 (inactive); in test [8], -0.669; in test [9] it was -0.605; in test [10], 0.404 (inactive); in test [11], -0.477; in [12], 1.48 (inactive). For the same compound, the z-score in [13] is -0.444 (inactive); in test [15], 1.71 (inactive); in test [16], 2.25 (inactive); in test [17], -0.0853 (inactive); in test [18], -0.292 (inactive); in [19] it was -0.18. For the same compound, the composite z-score in test [14] was -0.244 (inactive); in test [20] it was -0.0918.

Turning to `CCOC(=O)C[C@H]1[C@H](OC(=O)c2ccc(-c3ccccc3)cc2)[C@@H](NC(=O)Cc2ccc(OC)cc2)c2cc(OCCCO)ccc2N1C(=O)c1ccccc1`, the z-score was -0.137 in test [1]; 0.533 in [2]; -0.42 in [3]; 0.57 in test [4]; -0.432 in test [5]; 1.37 in [6]. The z-score in [7] was -1.03 (inactive); in test [8], 0.0293; in test [9], -0.102; in test [10], -0.657 (inactive); in test [11], -0.616; in [12] it was 0.695 (inactive). The z-score was -0.113 (inactive) in [13]; -0.252 (inactive) in test [15]; 0.87 (inactive) in test [16]; 0.303 (inactive) in test [17]; 0.339 (inactive) in test [18]; 0.0662 in test [19]. In addition, the composite z-score in test [14] was 0.11 (inactive); in test [20], 0.15.

`O=C1NC(=O)C2C1C=CC(C(O)c1cccs1)N2Nc1ccc(Cl)cc1Cl` (stereo not given): the z-score in test [1] is -0.599; in [2], -0.191; in [3] it was -0.165; in [4], -1.71; in test [5], -0.884; in test [6] it was -2.1. The z-score was 0.0583 (inactive) in test [7]; 0.236 in test [8]; -0.219 in test [9]; -0.523 (inactive) in test [10]; -1.14 in test [11]; -6.97 (inactive) in test [12]. Also, the z-score is -0.597 (inactive) in test [13]; 1.08 (inactive) in test [15]; 1.45 (inactive) in [16]; 0.0751 (inactive) in test [17]; -0.86 (inactive) in test [18]; -0.229 in test [19]. The composite z-score in test [14] was 0.572 (inactive); in test [20] it was 0.0374.
